Calls of active or inactive are those of the source. The calls were made as follows: active = hit-call score of the fitted dose curve at least 0.9, where 1 is the maximum; inactive = score below 0.9.

Drawing on PubChem BioAssay (EPA / NIEHS), this text covers AC50 and outcome for 9 molecules.

One experiment is described as follows: IUF_NPC1b_proliferation_BrdU_72hr: Leibniz Research Institute for Environmental Medicine (IUF) 72-hour Neural Progenitor Cell Bromodeoxyuridine (BrdU) Proliferation Assay (NPC1b) (AID 2284207). The essentials:
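Luminescent BrdU ELISA measured DNA synthesis during the last 16 h of a 72 h exposure of primary human neural progenitor spheres grown with EGF and FGF. Signal was fitted relative to DMSO controls.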
For `OC(Cc1ccccc1Cl)(Cn1[nH]cnc1=S)C1(Cl)CC1` (configuration not stated), the AC50 (in general, the concentration at which the activity in the assay is half-maximal) was 0.0417 µM (active).
For the molecule `O=S1OC[C@@H]2[C@H](CO1)[C@]1(Cl)C(Cl)=C(Cl)[C@@]2(Cl)C1(Cl)Cl` (some centres not stated), the result was inactive.
As for `Cc1ccccc1OP(=O)(Oc1ccccc1C)Oc1ccccc1C`, the outcome was inactive.
Turning to `CNC(=O)CSP(=O)(OC)OC`, the molecule was classed as inactive.
Consider `CC1(C)[C@H](C(=O)O[C@H](C#N)c2cccc(Oc3ccccc3)c2)[C@@H]1/C=C(\Cl)C(F)(F)F`, for which the AC50 is 3.63 µM (active).
In the case of `CCOCn1c(-c2ccc(Cl)cc2)c(C#N)c(Br)c1C(F)(F)F`, the molecule was called inactive.
Still for that read-out and setting: as for `Cc1cc(C(F)(C(F)(F)F)C(F)(F)F)ccc1NC(=O)c1cccc(I)c1C(=O)NC(C)(C)CS(C)(=O)=O`, the entry is “inactive”.
Same read-out and setting: as for `CC(C)[C@@H](Nc1ccc(C(F)(F)F)cc1Cl)C(=O)OC(C#N)c1cccc(Oc2ccccc2)c1` (some centres not stated), the entry is “inactive”; as for `CS(=O)(=O)c1ccc(C(=O)C2C(=O)CCCC2=O)c(Cl)c1COCC(F)(F)F`, “inactive”.

A short description of another experiment: IUF_NPC1a_proliferation_area_72hr: Leibniz Research Institute for Environmental Medicine (IUF) 72-hour Neural Progenitor Cell Proliferation Area Assay (NPC1a) (AID 2284208). The method, boiled down: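 hNPC spheres (human fetal cortex, GW 16-19), one per poly-Hema U-bottom well; EGF+FGF medium; dosed day 0, no re-dosing; 72 h, 37C, 5% CO2; phase-contrast sphere area; DMSO = baseline; minus-GF = positive ctrl.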
For `OC(Cc1ccccc1Cl)(Cn1[nH]cnc1=S)C1(Cl)CC1` (configuration not stated), the molecule was classed as inactive.
Still for that read-out and setting: as for `O=S1OC[C@@H]2[C@H](CO1)[C@]1(Cl)C(Cl)=C(Cl)[C@@]2(Cl)C1(Cl)Cl` (some centres not stated), the entry is “inactive”.
`Cc1ccccc1OP(=O)(Oc1ccccc1C)Oc1ccccc1C`: the molecule was called inactive.
On to `CNC(=O)CSP(=O)(OC)OC`, for which the result was inactive.
For `CC1(C)[C@H](C(=O)O[C@H](C#N)c2cccc(Oc3ccccc3)c2)[C@@H]1/C=C(\Cl)C(F)(F)F`, the outcome was inactive.
Regarding `CCOCn1c(-c2ccc(Cl)cc2)c(C#N)c(Br)c1C(F)(F)F`, the AC50 is 26.3 µM (active).
As for `Cc1cc(C(F)(C(F)(F)F)C(F)(F)F)ccc1NC(=O)c1cccc(I)c1C(=O)NC(C)(C)CS(C)(=O)=O`, the outcome was inactive.
Same read-out and setting: as for `CC(C)[C@@H](Nc1ccc(C(F)(F)F)cc1Cl)C(=O)OC(C#N)c1cccc(Oc2ccccc2)c1` (some centres not stated), the entry is “inactive”; as for `CS(=O)(=O)c1ccc(C(=O)C2C(=O)CCCC2=O)c(Cl)c1COCC(F)(F)F`, “inactive”.

Another experiment can be described thus: IUF_NPC1_viability_72hr: Viability Assessment at 72 hours in the Leibniz Research Institute for Environmental Medicine (IUF) Neural Progenitor Cell Proliferation Assay (NPC1) (AID 2284209). The essentials:
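Three-day continuous exposure of human neural progenitor spheres under EGF/FGF-driven proliferation; cell viability scored by alamar blue signal versus DMSO.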
Regarding `OC(Cc1ccccc1Cl)(Cn1[nH]cnc1=S)C1(Cl)CC1` (configuration not stated), the call was inactive.
For the molecule `O=S1OC[C@@H]2[C@H](CO1)[C@]1(Cl)C(Cl)=C(Cl)[C@@]2(Cl)C1(Cl)Cl` (some centres not stated), the AC50 was 2.59 µM (active).
Turning to `Cc1ccccc1OP(=O)(Oc1ccccc1C)Oc1ccccc1C`, the call was inactive.
As for `CNC(=O)CSP(=O)(OC)OC`, the molecule was called inactive.
On the same count and under the same terms, the same measure for `CC1(C)[C@H](C(=O)O[C@H](C#N)c2cccc(Oc3ccccc3)c2)[C@@H]1/C=C(\Cl)C(F)(F)F`: “inactive”.
Consider `CCOCn1c(-c2ccc(Cl)cc2)c(C#N)c(Br)c1C(F)(F)F`, for which the AC50 was 26.8 µM (active).
Turning to `Cc1cc(C(F)(C(F)(F)F)C(F)(F)F)ccc1NC(=O)c1cccc(I)c1C(=O)NC(C)(C)CS(C)(=O)=O`, the outcome was inactive.
Still for that read-out and setting: as for `CC(C)[C@@H](Nc1ccc(C(F)(F)F)cc1Cl)C(=O)OC(C#N)c1cccc(Oc2ccccc2)c1` (some centres not stated), the entry is “inactive”; as for `CS(=O)(=O)c1ccc(C(=O)C2C(=O)CCCC2=O)c(Cl)c1COCC(F)(F)F`, “inactive”.
